PubChem BioAssay AID1566 (Sanford-Burnham Center for Chemical Genomics, 2009)
The campaign covered roughly 290,000 compounds. About 1,800 (0.62%) were called active. Rule as the data show it: active = inhibition above about 50%; inactive = the rest. The sample as a whole holds a higher share of actives than the screen did.

Test: NOD2 signaling inhibitors, cell-based, luminescence, uHTS, HEK293 (AID 1566)
Conditions: HEK293 NOD2/NF-kB luciferase reporter, at 4 µM, active compounds read high

inhibition, inactive:
CCOc1ccc(/C=N/n2c(C)nnc2C)cc1OC 8%
COc1cc(C(=O)Nc2sc3c(c2C(=O)O)CCC3)cc(OC)c1OC 23.1%
COc1ccc(/C=N/OCC(=O)Nc2nc3ccccc3s2)cc1OC -1.1%
O=C(Nc1ccccc1)c1c(F)cccc1F -8%
Cc1ccc(C(C#N)c2ccc3c(C(F)(F)F)cc(C(F)(F)F)nc3n2)cc1 (centres undefined) 19.1%
COc1sc(SC)cc1/C=N/NC(=O)c1ccncc1 12.3%
CC(C)(C)N=C1NN=C(c2ccc(Cl)cc2)CS1 -99%
COC(=O)CNc1nc(C2CC2)nc2c1nnn2Cc1ccccc1Cl 7.3%
O=C1OCCC1Sc1nnc(-c2ccc3c(c2)OCO3)o1 (centres undefined) 28%
O=C(O)CCCc1nc(-c2ccccc2)no1 -10%
COc1ccc(-c2nc(CN3CCN(c4ccccc4OC)CC3)c(C)o2)cc1 1.8%
CCOC(=O)c1cccc(NC(=O)c2ccc(NC(=O)C3CCCO3)cc2)c1 (centres undefined) 5.8%
Cc1ccc(CSC2=NCCN2C(=O)c2ccc(S(=O)(=O)N(C)C)cc2)cc1 -5%
COc1ccc(COC(=O)C2=C(C)NC(=O)NC2c2ccc(OC)cc2)cc1 (centres undefined) 17.9%
COc1ccc(NC(=O)CCn2c(=O)c3cccn3c3ccccc32)c(OC)c1 38.3%
O=C(CNC(=O)c1ccc(Oc2ccccc2)cc1)OC1CCCCC1=O (centres undefined) 10.8%
O=C(CCC(=O)N1CCc2ccccc21)Nc1ccccc1 12.5%
CC1Cc2ccccc2N1c1ncnc2c1nnn2Cc1ccccc1 (centres undefined) 9.3%
O=C(NC1CCCc2ccccc21)c1ccc([N+](=O)[O-])cc1 (centres undefined) 1.7%
Cc1cccc(Nc2nc(N)nc(CSC(=S)N3CCOCC3)n2)c1 -21.1%
COc1cc(C(=O)OCC(=O)N2CCCCC2C)ccc1OCc1c(C)noc1C (centres undefined) -27.2%
CCOc1ccccc1C(=O)OCC(=O)NCCNC(=O)COC(=O)c1ccccc1OCC -4.3%
O=C1OCCC1Sc1nnc(-c2cccnc2)n1-c1ccccc1F (centres undefined) 13.6%
COc1ccc(NC(=O)c2cc([N+](=O)[O-])ccc2N2CCCCC2)cc1 -14.3%
N/C(=N\N=C/c1ccc(Br)cc1)N/N=C\c1ccc(Br)cc1 -5.9%
O=C(c1cc(-c2cccc(Cl)c2)on1)N1CCCCCC1 -44.3%
C/C(=C\C#N)n1nc(C)cc1N 16.8%
CCOC(=O)/C(C#N)=C1/SC(CC)C(=O)N1c1ccc(Br)cc1 (centres undefined) -8.1%
Nc1cc(S(=O)(=O)N2CCCCC2)ccc1N1CCOCC1 9.9%
Cc1ccc(C)c(C(=O)CSc2n[nH]c(-c3ccncc3)n2)c1 11%
COc1ccc(-n2c(Cc3cccn3C)nnc2SCC(=O)Nc2ccc3c(c2)OCCO3)cc1 6.8%
CCOC(=O)CSc1nc2sc3c(c2c(=O)[nH]1)CCCC3 8.9%
Cc1ccc(-n2nc(C)c3c(=O)[nH]c(C(F)(F)F)nc32)cc1 32.3%
CCOC(=O)C1CCN(S(=O)(=O)c2cc(C(=O)OC)n(C)c2)CC1 18.2%
Cc1ccc(C(=O)NCCNc2ccc([N+](=O)[O-])cc2C(F)(F)F)cc1 16.4%
Cc1ccccc1N=C1NC(=O)/C(=C/c2cccn2-c2cccc(C(=O)O)c2)S1 10.7%
COc1ccc(Nc2cc3n(c(=O)n2)CCc2cc(OC)c(OC)cc2-3)cc1 -35.6%
O=c1sc2ccccc2c(N2CCOCC2)c1[N+](=O)[O-] 8.4%
Nc1ccc(Oc2cc(N)cc(Oc3ccccc3)c2)cc1 -93.4%
CCc1c(C)sc(NC(=O)c2cc(C)on2)c1C#N -59.7%
NC(=O)c1cnn(-c2cc(Oc3ccccc3)ncn2)c1N -54.7%
O=C(Nc1ccc(Cl)cc1)c1cc(Br)ccc1OCC(=O)N1CCOCC1 40%
O=C(NCc1ccccc1)N1CCOCC1 -1.5%
Cc1nn(-c2ccc(C(=O)O)cc2)c(C)c1Cl 11.5%
COc1ccc2c(c1)cc(C(=O)N[C@H](C(=O)N1CCC(C(=O)O)CC1)C(C)C)n2C -3.6%
Cc1cc(C(=O)COC(=O)c2ccc3c(c2)OCO3)c(C)n1Cc1cccs1 -8.7%
Cc1ccccc1NC(=O)c1sc2nc(N3CCOCC3)c3c(c2c1N)CCCC3 23.1%
O=C(Nc1c(F)cc(F)cc1Br)c1cccnc1 -9.2%
C[C@]12CCC3C(CC[C@H]4CC(O)CC[C@]34C)C1CC/C2=N/O (some centres undefined) 26.5%
COCCn1c(C)cc(C2=NNC(=Nc3ccc(OC)cc3)SC2)c1C -9.9%
O=C(NCCc1ccc(C(F)(F)F)cc1)C1CCC(=O)N(CCc2cccc(F)c2)C1 (centres undefined) -4.6%
O=[N+]([O-])c1ccc(C2OCCO2)cc1CS(=O)(=O)c1ccccc1 -3.4%
S=C(NCc1ccncc1)Nc1ccccc1 16.2%
O=C(CSc1nc2ccccc2s1)N/N=C/c1ccc(C(=O)O)cc1 12.9%
CC(C)CNC(=O)c1cccc(C(=O)NCC(C)C)c1 7.3%
CCN1C(=C2C(=O)c3ccccc3C2=O)C=Cc2ccccc21 2.2%
O=C(/C=C/c1cccc(Cl)c1)NCc1ccccc1 9.9%
CC1CCN(C(=O)c2ccc(CS(=O)(=O)Cc3ccccc3)cc2)CC1 12.8%
COc1ccc(-n2nc(C(=O)NCC(=O)N3CCN(Cc4ccccc4)CC3)c3ccccc3c2=O)cc1 -1.4%
Cc1cc(C(=O)N/N=C/c2ccc([N+](=O)[O-])o2)c(C)o1 35.5%
CC(Sc1nnc(N)s1)C(=O)Nc1nccs1 (centres undefined) -1.1%
O=C(N/N=C/c1ccco1)c1cccc(NC(=O)c2cccc(Cl)c2)c1 12.2%
N#CC(c1nc2ccccc2nc1N1CCCC1)S(=O)(=O)c1ccccc1 (centres undefined) -3.3%
Cc1cc(/C=N/Nc2ccc([N+](=O)[O-])cn2)c(C)n1-c1ccccc1 8.4%
O=S(=O)(c1ccc(NCc2ccc(F)cc2)nc1)N1CCCC1 12.4%
COC(=O)C(C)Oc1ccc(-c2nccc(-c3cccs3)n2)cc1 (centres undefined) -13.1%
CC(=O)Nc1ccc(S(=O)(=O)Nc2ccc3ccccc3n2)cc1 10.8%
Clc1ccc(/C=N/Nc2nnc(-c3ncc[nH]3)c3ccccc23)cc1 -40.1%
CCN=C1S/C(=C\c2ccc(-c3cccc(C(=O)O)c3)o2)C(=O)N1CC -81.2%
COc1ccc(NC(=O)c2ccc(NCC3CCCO3)c([N+](=O)[O-])c2)cc1 (centres undefined) 13.3%
Cc1ccc(S(=O)(=O)NCC(=O)OCC(=O)c2ccc(Br)s2)cc1 -2.2%
COc1ccc(OC)c(NC(=O)C2CC(=O)N(c3ccccc3)C2)c1 (centres undefined) -11.1%
CCc1c(C)nc2c(Br)cccc2c1SCCC#N 10.1%
CC(C)c1ccc(C(C(=O)NC2CCCC2)N(C(=O)c2csnn2)C2CC2)cc1 (centres undefined) 12.1%
Oc1ccc(N=Nc2ccc3c(c2)OCCO3)c(O)c1 -142%
O=C(Nc1cccc2ccccc12)c1ccccc1Cl -7.8%
Cc1ncc(CO)c(/C=N/N=C/c2ccccc2O)c1O -28%
CCCN(CCC)CC(O)COc1ccc2c(c1)OCO2 (centres undefined) 4.6%
Cc1cc(=O)[nH]c(SCC(=O)Nc2ccnc3ccccc23)n1 26.4%
CCn1c(C)c(C(C)=O)c(N2CCN(c3ccc(OC)cc3)CC2)nc1=S 12.6%
O=C(N/N=C/c1ccco1)c1ccc(NC(=O)c2ccccc2Cl)cc1 -2.4%
C=CCNS(=O)(=O)CC12CCC(CC1=O)C2(C)C (centres undefined) 5.2%
CC(=O)N(c1ccccc1)C1CCCC1 16.4%
Cc1cc(-c2csc(N)n2)c(C)n1Cc1ccco1 1.7%

inhibition, active:
O=C(O)CSCC(=O)Nc1ccc(C2CCCCC2)cc1 73.5%
CCCNC(=O)c1cc(S(=O)(=O)N2CCc3ccccc32)cn1C 52.1%
Nc1cc(=O)[nH]c(SCc2ccc(Cl)cc2Cl)n1 58.1%
O=C(CSc1nc2ccccc2s1)N/N=C/c1ccccc1C(=O)O 56.5%
CN1C(=O)/C(=C\c2ccccc2F)Sc2ccc(C(=O)NC3CCN(Cc4ccccc4)CC3)cc21 58.2%
COC(=O)c1ccc(NC(=O)c2cccc(N3C(=O)C4C5C=CC(C6CC56)C4C3=O)c2)cc1 (centres undefined) 58.5%
Cc1ccc2nc(NC(=O)CCCC(=O)O)sc2c1 54.8%
O=S(=O)(c1ccccc1)N1CCC(O)(CSc2ccc(Cl)cc2)CC1 56.9%
CCC1C/C(=C\c2cccnc2)C(=O)/C(=C/c2cccnc2)C1 (centres undefined) 94.6%
CCN(CC)C(=O)c1ccc2c(=O)n(Cc3cccc(Br)c3)c(=S)[nH]c2c1 58.7%
